Measured values as given in PubChem BioAssay (NCATS).
Results filed as inconclusive are left out. Where a call stands in place of a potency, no number is given. A number with no mark means an inactive call. The source made the active and inactive calls. Calls follow the shape of the dose curve; as a rule, active = well fitted cell-killing curve with a large enough effect; inconclusive = small, poorly fitted or top-dose-only effect, or effect the other way; inactive = flat fitted curve, though single readings scatter.

Columns and labels:
Test in all cases: Primary qHTS to identify gynecologic anti-cancer compounds using libraries of approved drugs and bioactive compounds (AID 1345084); also: nearly all actives have a fitted effect of over 55% in size
C33A = conditions: Gynecologic cancer cell panel viability, ATPlite luminescence, 48 h; series mostly up to 57.5 µM
In short: (§1)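 Luminescence from the ATPlite ATP-monitoring reagent indicates viable cell number; lower signal means cytotoxicity. Cells received compound 16 h after seeding and were exposed for 48 h across five concentrations.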

CASKI = conditions: Gynecologic cancer cell panel viability, ATPlite luminescence, 48 h; series mostly up to 57.5 µM
In short: as §1

Es-2 = conditions: Gynecologic cancer cell panel viability, ATPlite luminescence, 48 h; series mostly up to 57.5 µM
In short: as §1

HeLa = conditions: Gynecologic cancer cell panel viability, ATPlite luminescence, 48 h; series mostly up to 57.5 µM
In short: as §1

Hek293T = conditions: Gynecologic cancer cell panel viability, ATPlite luminescence, 48 h, control line for the selectivity index; series mostly up to 57.5 µM
In short: as §1

JEG-3 = conditions: Gynecologic cancer cell panel viability, ATPlite luminescence, 48 h; series mostly up to 57.5 µM
In short: as §1

OV90 = conditions: Gynecologic cancer cell panel viability, ATPlite luminescence, 48 h; series mostly up to 57.5 µM
In short: as §1

PA-1 = conditions: Gynecologic cancer cell panel viability, ATPlite luminescence, 48 h; series mostly up to 57.5 µM
In short: as §1

SKOV3 = conditions: Gynecologic cancer cell panel viability, ATPlite luminescence, 48 h; series mostly up to 57.5 µM
In short: as §1

Tov112D = conditions: Gynecologic cancer cell panel viability, ATPlite luminescence, 48 h; series mostly up to 57.5 µM
In short: as §1

Tov-21-G = conditions: Gynecologic cancer cell panel viability, ATPlite luminescence, 48 h; series mostly up to 57.5 µM
In short: as §1
Potency is read from the fitted curve at half-maximal effect.

C=C1CN(Cc2ccc(C(=O)Nc3ccccc3N)cc2)C(=O)c2ccccc21
Potency (C33A): 2.82 µM (active)
Potency (CASKI): 4.47 µM (active)
Potency (Es-2): 5.01 µM (active)
Potency (HeLa): 3.55 µM (active)
Potency (Hek293T): 2.24 µM (active)
Potency (JEG-3): 5.62 µM (active)
Potency (OV90): 6.31 µM (active)
Potency (PA-1): 2.24 µM (active)
Potency (SKOV3): 1.41 µM (active)
Potency (Tov112D): 3.98 µM (active)

Cc1cccc(C)c1-n1c(=O)c2cnc(Nc3ccc(N4CCN(C)CC4)cc3)nc2n2c3ccccc3nc12
Potency (C33A): 2.82 µM (active)
Potency (CASKI): 14.1 µM (active)
Potency (Es-2): 3.55 µM (active)
Potency (HeLa): 6.31 µM (active)
Potency (Hek293T): 3.55 µM (active)
Potency (JEG-3): 12.6 µM (active)
Potency (OV90): 12.6 µM (active)
Potency (PA-1): 7.94 µM (active)
Potency (Tov-21-G): 0.398 µM (active)
Potency (Tov112D): 8.91 µM (active)

C=C[C@@]12COC(=O)C(=C)C1[C@@H](O)[C@H](C(=C)C(=O)OC)[C@@H](OC(=O)C(=C)CO)C2 (some centres not stated)
Potency (C33A): inactive
Potency (CASKI): inactive
Potency (Es-2): inactive
Potency (HeLa): inactive
Potency (Hek293T): inactive
Potency (JEG-3): inactive
Potency (OV90): inactive
Potency (Tov-21-G): inactive
Potency (Tov112D): inactive

NC1CCC(Nc2cc(-c3cccc(NCc4cccc(F)c4)n3)c(Cl)cn2)CC1 (configuration not stated)
Potency (C33A): 1.26 µM (active)
Potency (CASKI): 0.891 µM (active)
Potency (Es-2): 0.708 µM (active)
Potency (HeLa): 0.355 µM (active)
Potency (Hek293T): 1 µM (active)
Potency (PA-1): 0.178 µM (active)
Potency (Tov112D): 0.891 µM (active)

CCOc1ccc(NC(=S)N2CCC(C(O)(c3ccccc3)c3ccccc3)CC2)cc1
Potency (C33A): inactive
Potency (CASKI): inactive
Potency (Es-2): inactive
Potency (HeLa): inactive
Potency (Hek293T): inactive
Potency (JEG-3): inactive
Potency (OV90): inactive
Potency (PA-1): inactive
Potency (Tov-21-G): inactive
Potency (Tov112D): inactive

CCO[C@@H]1OC(=O)C[C@@H]1NC(=O)[C@@H]1CCCN1C(=O)[C@@H](NC(=O)c1ccc(N)c(Cl)c1)C(C)(C)C
Potency (C33A): inactive
Potency (CASKI): inactive
Potency (Es-2): inactive
Potency (HeLa): inactive
Potency (Hek293T): inactive
Potency (JEG-3): inactive
Potency (OV90): inactive
Potency (PA-1): inactive
Potency (SKOV3): inactive
Potency (Tov-21-G): inactive
Potency (Tov112D): inactive

C=C1CCC2C(C)(C)CCC[C@]2(C)[C@H]1C/C=C(\CO)C(=O)C(=O)O (some centres not stated)
Potency (C33A): inactive
Potency (CASKI): inactive
Potency (Es-2): inactive
Potency (HeLa): inactive
Potency (Hek293T): inactive
Potency (JEG-3): inactive
Potency (OV90): inactive
Potency (SKOV3): inactive
Potency (Tov-21-G): inactive
Potency (Tov112D): inactive

CCC(O)(C(=O)OCc1ccccc1NC(=O)CCC(=O)O)C(C)O (configuration not stated)
Potency (C33A): inactive
Potency (CASKI): inactive
Potency (Es-2): inactive
Potency (HeLa): inactive
Potency (Hek293T): inactive
Potency (JEG-3): inactive
Potency (OV90): inactive
Potency (PA-1): inactive
Potency (Tov-21-G): inactive
Potency (Tov112D): inactive

Cn1c(=O)cc(N2CCCC(N)C2)n(Cc2cc(F)ccc2C#N)c1=O (configuration not stated)
Potency (C33A): inactive
Potency (CASKI): inactive
Potency (Es-2): inactive
Potency (HeLa): inactive
Potency (Hek293T): inactive
Potency (JEG-3): inactive
Potency (OV90): inactive
Potency (PA-1): inactive
Potency (Tov-21-G): inactive
Potency (Tov112D): inactive

C=C[C@]1(C)C[C@H](O)[C@@H]2[C@H](OC(=O)[C@@H]2C)C1/C(C)=C/O[C@@H]1O[C@H](CO)[C@@H](O)[C@H](O)[C@H]1O (some centres not stated)
Potency (C33A): inactive
Potency (CASKI): inactive
Potency (Es-2): inactive
Potency (HeLa): inactive
Potency (Hek293T): inactive
Potency (JEG-3): inactive
Potency (OV90): inactive
Potency (SKOV3): inactive
Potency (Tov-21-G): inactive
Potency (Tov112D): inactive

O=C(N/N=C/c1ccc(O)c(O)c1)c1cc2ccccc2cc1O
Potency (C33A): inactive
Potency (CASKI): inactive
Potency (Es-2): inactive
Potency (HeLa): inactive
Potency (Hek293T): inactive
Potency (JEG-3): inactive
Potency (OV90): inactive
Potency (PA-1): inactive
Potency (SKOV3): inactive
Potency (Tov112D): inactive

C[C@@H]1O[C@@H](O[C@@H]2[C@@H](O)[C@H](O[C@H]3CC[C@@]4(C)C(CC[C@]5(C)C4CC=C4[C@@H]6CC(C)(C)CC[C@]6(C(=O)O[C@@H]6O[C@H](CO)[C@@H](O)[C@H](O)[C@H]6O)CC[C@]45C)C3(C)C)O[C@H](C(=O)O)[C@H]2O)[C@H](O)[C@H](O)[C@H]1O (some centres not stated)
activity change, negative = cytotoxicity (C33A): -0.88% [at 11.6 µM]
activity change, negative = cytotoxicity (CASKI): 17% [at 11.6 µM]
activity change, negative = cytotoxicity (Es-2): 6.6% [at 11.6 µM]
activity change, negative = cytotoxicity (HeLa): 2.44% [at 11.6 µM]
activity change, negative = cytotoxicity (Hek293T): 5.01% [at 11.6 µM]
activity change, negative = cytotoxicity (JEG-3): 4.87% [at 11.6 µM]
activity change, negative = cytotoxicity (OV90): 3.49% [at 11.6 µM]
activity change, negative = cytotoxicity (PA-1): 2.04% [at 11.6 µM]
activity change, negative = cytotoxicity (Tov-21-G): 1.47% [at 11.6 µM]
activity change, negative = cytotoxicity (Tov112D): 5.96% [at 11.6 µM]

C=C(C(=O)O)[C@H]1C[C@]2(C)[C@@H](O)CC[C@]23O[C@H]1C[C@@H]3C
Potency (C33A): inactive
Potency (CASKI): inactive
Potency (Es-2): inactive
Potency (HeLa): inactive
Potency (Hek293T): inactive
Potency (JEG-3): inactive
Potency (OV90): inactive
Potency (PA-1): inactive
Potency (Tov-21-G): inactive
Potency (Tov112D): inactive

C=C1C(=O)OC2/C=C(\CO)CC/C=C(\C=O)CC(OC(=O)CC(C)C)C12 (configuration not stated)
Potency (C33A): inactive
Potency (CASKI): inactive
Potency (HeLa): inactive
Potency (Hek293T): inactive
Potency (JEG-3): inactive
Potency (OV90): inactive
Potency (Tov112D): inactive

NCc1ccc(Nc2ncc(F)c(Nc3ccccc3)n2)cc1
Potency (C33A): inactive
Potency (CASKI): inactive
Potency (HeLa): 15.8 µM (active)
Potency (Hek293T): inactive
Potency (JEG-3): inactive
Potency (OV90): inactive
Potency (PA-1): 12.6 µM (active)
Potency (Tov112D): inactive
